Compound activity: PubChem BioAssay, National Center for Advancing Translational Sciences (NCATS)
Compounds with a hit are over-represented: about 3.6% of the library has one in this group of screens.
Rango-impB inh = qHTS Assay for Inhibitors of Rango (Ran-regulated importin-beta cargo) - Importin beta complex formation; 340,000 tested, 0.031% active; Rango CFP/YFP FRET sensor + importin beta, 45 min; Potency, µM (titrated, usually from 92.2 µM); calls by dose curve; further: nearly all actives have a fitted effect of over 15% in size
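FRET biosensor (snurportin 1 IBB flanked by EYFP and cerulean), 50 nM, with compound 5 min, then 0.125 microM importin beta in PBS, 1 mM DTT, 0.02% Tween-20, 0.1% BSA. CFP/YFP ratio read after 45 min at room temperature; pre-read flags interference.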
VDR inhibitor = Inhibitors of the vitamin D receptor (VDR): qHTS. Vitamin D3 receptor (Homo sapiens), P11473. Potency, µM, hits mostly inhibitors. 400,000 tested, 0.93% active. AID 504847, 2011. VDR-SRC2-3 peptide fluorescence polarization, 2 h
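The screen uses fluorescence polarization to detect compounds that interfere with recruitment of the SRC2-3 coactivator peptide to VDR; plates are read after 2 h at room temperature.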
KAT2A inh = qHTS Assay for Inhibitors of GCN5L2 | AID 504327, 2011 | Histone acetyltransferase KAT2A (Homo sapiens), Q92830 | Potency, µM (highest dose often 58.9 µM), hits mostly inhibitors | 390,000 tested, 0.21% active | GCN5L2 HAT assay, ThioGlo1 CoA-SH fluorescence
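GCN5L2 (20 nM) in 50mM HEPES pH 7.5, 0.1mM EDTA, 0.01% Tween-20 preincubated 15 min with compounds at room temperature. Reaction started with H3(1-25) 75uM, acetyl-CoA 70uM, ThioGlo1 50uM; CoA-thiol fluorescence (Ex340/Em540) read at 0 and 20 min.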
PI5P4Ka inh = qHTS for Inhibitors of phosphatidylinositol 5-phosphate 4-kinase (PI5P4K); 330,000 tested, 1.2% active; max response, %; Phosphatidylinositol 5-phosphate 4-kinase type-2 alpha (Homo sapiens), P48426; AID 652105, 2013; PI5P4Kalpha enzyme, ADP-Glo luminescence, 60 min; active compounds read low; active means max response of -50% or lower; inconclusive means between -30% and -50%; inactive means -30% or higher; further: value at the top dose of about 77 µM
Target sequence (P48426 whole entry, looked up): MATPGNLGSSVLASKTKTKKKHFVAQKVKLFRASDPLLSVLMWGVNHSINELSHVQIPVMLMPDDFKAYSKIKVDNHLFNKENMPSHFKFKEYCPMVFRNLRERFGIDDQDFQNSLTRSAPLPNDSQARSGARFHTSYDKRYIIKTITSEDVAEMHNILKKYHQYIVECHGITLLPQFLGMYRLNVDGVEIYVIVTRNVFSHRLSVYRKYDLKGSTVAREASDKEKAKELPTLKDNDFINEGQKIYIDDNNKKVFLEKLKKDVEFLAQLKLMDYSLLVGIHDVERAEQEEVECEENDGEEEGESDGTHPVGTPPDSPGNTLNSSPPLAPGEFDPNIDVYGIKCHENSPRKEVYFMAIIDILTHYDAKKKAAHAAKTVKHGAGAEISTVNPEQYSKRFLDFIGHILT
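Controls without substrate or without enzyme flank wells where PI5P4Kalpha converts substrate using 5 microM ATP (final). Incubation lasts 60 minutes at room temperature; ADP formed is read by ADP-Glo luminescence.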
Rango release inh = qHTS Assay for Inhibitors of RanGTP induced Rango (Ran-regulated importin-beta cargo) - Importin beta complex dissociation | Snurportin-1 (Homo sapiens) + GTP-binding nuclear protein Ran (Homo sapiens) + Importin … | Biochemical FRET Rango-importin beta, RanGTP-induced dissociation | Potency, µM (top dose mostly 46.1 µM) | 340,000 tested, 0.071% active; calls by dose curve; further: nearly all actives have a fitted effect of over 45% in size
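FRET read at 45 min, room temperature: inhibitors block the CFP/YFP signal rise when RanGTP (0.6 uM Ran, 2 mM GTP, 0.2 uM RCC1) frees Rango (0.1 uM) from importin beta (0.25 uM). Pre-read after 5 min compound exposure flags interference.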
PLK1 PBD inh = qHTS for Inhibitors of PLK1-PDB (polo-like kinase 1 - polo-box domain): Primary Screen; Plk1 PBD binding of FITC phosphopeptide, fluorescence polarization; 360,000 tested, 2.8% active; Potency, µM, usual class: inhibitors; further: series mostly up to about 57 µM; nearly all actives have a fitted effect of over 65% in size
VDR inh confirm = qHTS for Inhibitors of the vitamin D receptor (VDR): Hit Validation in Primary Screen. Potency, µM, hits mostly inhibitors. VDR-coactivator inhibition assay, qHTS confirmation. 840 tested, 89% active. shares compounds with VDR inhibitor
VDR FP fluor = qHTS for Inhibitors of the vitamin D receptor (VDR): Hit Validation using a Fluorescein Assay; 840 tested, 48% active; AID 602200, 2012; Potency, µM (highest dose often 57.1 µM), actives largely listed as inhibitors; shares compounds with VDR inhibitor; VDR-coactivator binding, fluorescein fluorescence polarization
VDR bla = qHTS for Inhibitors of the vitamin D receptor (VDR): Hit Validation using a Beta-Lactamase Assay; shares compounds with VDR inhibitor; Potency, µM (titrated, usually from 46.1 µM), usual class: inhibitors; 840 tested, 23% active; AID 602202, 2012; VDR beta-lactamase reporter cells, FRET ratio; cells co-treated with VDR agonist LG190178
VDR viability = qHTS for Inhibitors of the vitamin D receptor (VDR): Hit Validation using a Cytotoxicity Assay; shares compounds with VDR inhibitor; cytotoxicity counter-screen, cell viability, qHTS; Potency, µM (doses to about 48.3 µM), usual class: cytotoxic; 840 tested, 18% active; AID 602204, 2012; further: nearly all actives have a fitted effect of over 75% in size
ADP-Glo counter = qHTS for Inhibitors of PI5P4K: ADP-Glo counter assay | Potency, µM (series often up to 76.9 µM), hits mostly inhibitors | shares compounds with PI5P4Ka inh | 1,100 tested, under 10 active | AID 743285, 2014 | ADP-Glo detection counter-screen, luciferase luminescence, no enzyme
TbPYK inh = qHTS of Trypanosoma Brucei Inhibitors: Confirmatory Assay for Cherry-picked Compounds; Potency, µM (top dose mostly 76.9 µM), usual class: inhibitors; recombinant TbPYK, Kinase-Glo ATP luminescence; 890 tested, 67% active; shares compounds with PLK1 PBD inh; further: nearly all actives have a fitted effect of over 70% in size
TbPYK orthogonal = qHTS of Trypanosoma Brucei Inhibitors: Orthogonal Assay for Cherry-picked Compounds. shares compounds with PLK1 PBD inh. recombinant TbPYK, ADP-Glo luminescence, 60 min. Potency, µM (top dose mostly 76.9 µM), actives largely listed as inhibitors. 890 tested, 62% active; further: nearly all actives have a fitted effect of over 75% in size
A number is an active result; - = inactive; ? = inconclusive; . = no result given; [ ] = remark or other dose. Unless noted, the call rests on the fitted dose curve; in most records, active means well fitted curve in the direction sought with a large enough effect; inconclusive means small, poorly fitted or top-dose-only effect, or another doubt; inactive means no such curve, though single readings can be large; an effect the other way counts as inactive or inconclusive.

SMILES	Rango-impB inh	VDR inhibitor	KAT2A inh	PI5P4Ka inh	Rango release inh	PLK1 PBD inh	ADP-Glo counter	others
O=C(Nc1nnc(COc2ccc(Cl)cc2)s1)c1cccs1	-	-	-	-57.0	-	2.67µM	-
S=C(NCc1ccccc1)N1CCc2ccccc2C1	-	-	-	-93.2	-	-	-
C=C1c2cccc(C(F)(F)F)c2O[C@H](C(=O)OCC)C1OC (mixture of isomers)	.	-	-	.	.	.	.
CN(C)c1cccc2c(C=C(C#N)C#N)ccc(N(C)C)c12	-	-	-	-	-	-	.	TbPYK inh=?;TbPYK orthogonal=?
Fc1cc(Br)ccc1Nc1c2c(nc3nc(-c4cccs4)nn13)CCCC2	.	-	-	.	.	.	.
CCc1sc(C(C2C(=O)CC(C)(C)CC2=O)C2C(=O)CC(C)(C)CC2=O)cc1[N+](=O)[O-]	-	12.6µM	-	?	-	1.68µM	.	VDR inh confirm=3.36;VDR FP fluor=?;VDR bla=?;VDR viability=-;TbPYK inh=15.8µM;TbPYK orthogonal=31.6µM
O=C(NCCc1ccccc1)C1CCN(c2ncnc3c2nc2n3CCCCC2)CC1	.	-	-	.	.	.	.
Cc1ccc(CSCC(=O)N2CCOCC2)cc1	-	-	-[0.501 µM]	-51.5	-	2.99µM	-
O=C(CCn1cccc1)Nc1nccs1	-	-	-	-	-	-	.
COc1ccc2[nH]c(-c3ccc(F)cc3F)cc(=O)c2c1	.	-	-	.	.	.	.
COC(=O)CNC(=O)C1Cc2ccccc2CN1S(=O)(=O)c1cccs1 (stereo not drawn)	-	-	-	-	-	-	-
COc1cc(OC)cc(C(=O)NC(=S)Nc2cccnc2)c1	-	-	-	-	-	-	.
NS(=O)(=O)c1ccc(NC(=O)C2Cc3ccccc3CN2C(=O)c2ccco2)cc1 (stereo not drawn)	-	-	-	-87.3	-	-	-
CN1CCN(C(=O)c2sc(=S)n(-c3ccccc3)c2N)CC1	-	44.7µM	?	?	-	1.5µM	.	VDR inh confirm=10.6;VDR FP fluor=?;VDR bla=-;VDR viability=-;TbPYK inh=0.631µM;TbPYK orthogonal=0.891µM
CCOC(=O)c1cnc2ccc(OCC)cc2c1NCc1cccnc1	-	-	-	-	?	-	.	TbPYK inh=-;TbPYK orthogonal=-
CCC(=O)NC(c1ccc(Cl)cc1Cl)c1ccc2cccnc2c1O (stereo not drawn)	?	-	-	-	?	-	.
COc1cccc(N2CCN(C(=O)c3ccc(CS(=O)c4ccccc4C)o3)CC2)c1 (stereo not drawn)	-	-	-	-	-	?	-
CCc1c(C)sc(NC(=O)c2ccoc2C)c1C(N)=O	-	35.5µM	?	-65.7	-	2.67µM	-	VDR inh confirm=6.7;VDR FP fluor=?;VDR bla=-;VDR viability=-;TbPYK inh=14.1µM;TbPYK orthogonal=15.8µM
O=C(CSc1nc2[nH]c(=O)cc(O)c2s1)Nc1ccc(Cl)c(C(F)(F)F)c1	-	-	-	-54.0	-	-	-
CN(C)c1ccc(NC(=O)Cn2cc(S(=O)(=O)Cc3ccccc3Cl)c3ccccc32)cc1	.	-	-	.	.	.	.
CC1CCCN(CCCNC(=O)c2ccc3c(c2)N(Cc2cccc(Cl)c2)C(=O)c2ccccc2S3(=O)=O)C1 (stereo not drawn)	.	-	-	.	.	.	.
C=CCCC(=O)N1CCC(n2nccc2NC(=O)c2ccccc2C)CC1	-	-	?	-	-	-	.
CC1=C(C)CS(=O)N(S(=O)(=O)c2ccc(Cl)cc2)C1 (stereo not drawn)	-	2.82µM	-	-	-	1.34µM	.	VDR inh confirm=1.19;VDR FP fluor=?;VDR bla=-;VDR viability=16.4µM;TbPYK inh=15.8µM;TbPYK orthogonal=28.2µM
CC1=CC(=O)C(C(C)C)=CC1=NC(=O)c1ccc(C)cc1	-	25.1µM	-	-	-	2.67µM	.	VDR inh confirm=3.77;VDR FP fluor=?;VDR bla=?;VDR viability=?;TbPYK inh=7.94µM;TbPYK orthogonal=7.94µM
